Screening data deposited in PubChem BioAssay by National Center for Advancing Translational Sciences (NCATS).
KB-3-1 cytotox – KB-3-1 parental cell cytotoxicity; KB-3-1 viability, CellTiter-Glo ATP luminescence, 72 h; Potency, µM (titrated, usually from 46.1 µM), actives largely listed as cytotoxic; 400,000 tested, 1.4% active; further: nearly all actives have a fitted effect of over 60% in size
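Viability of parental KB-3-1 cells, measured by CellTiter-Glo luminescence, followed a 72 h incubation at 37 °C with pinned compounds in phenol-red-free DMEM containing 10% FBS.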
SW480 rerep – induces DNA re-replication in SW480 colon adenocarcinoma cells; SW480 DNA re-replication, Hoechst DNA content imaging, 48 h; Potency, µM (doses to about 46.1 µM), usual class: activators; 340,000 tested, 1.8% active; AID 624297; further: nearly all actives have a fitted effect of over 55% in size
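First, 250 cells per well were seeded. Next, compound or vehicle (23 nL) was pinned in, plates sat 48 hr at 37 C. Finally Hoechst was added for 40 min before fluorescence scanning.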
KB-V1 MDR tox – KB-V1 MDR subline cytotoxicity; KB-V1 MDR cells viability, CellTiter-Glo, 72 h; Potency, µM (highest dose often 46.1 µM), usual class: cytotoxic; 400,000 tested, 3.4% active; AID 1347076; further: nearly all actives have a fitted effect of over 60% in size
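KB-V1 MDR subline cells in DMEM (phenol-red free, 10% FBS) exposed to compounds in qHTS concentration series for 72 h at 37 degrees C. Viability read by CellTiter-Glo luminescence; concentration-effect curves fitted after normalization and correction.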
HT1080 IDH1KD tx – HT-1080 IDH1 knockdown cell toxicity (counter line); 360,000 tested, 2% active; HT-1080 IDH1 knockdown viability, ATP luminescence, 48 h; Potency, µM (doses to about 46.1 µM), hits mostly cytotoxic
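IDH1KD HT-1080 cells, 750/well, RPMI + 5% FBS; compound pinned after 2 h settling; 48 h, 37 °C; CellTiter-Glo luminescence; % activity normalised to DMSO and no-cell wells; curves fitted, classed by r2 and efficacy.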
HT1080NT lethal – kills 2HG-producing HT-1080-NT fibrosarcoma cells; HT-1080-NT fibrosarcoma viability, CellTiter-Glo ATP luminescence, 48 h; Potency, µM (highest dose often 46.1 µM), hits mostly cytotoxic; 360,000 tested, 1.6% active; AID 686970;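 further: NT is the 2HG producing partner of a matched IDH1 knockdown line; nearly all actives have a fitted effect of over 55% in size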
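HT-1080-NT fibrosarcoma cells (2HG-overproducing), 750 cells/well in RPMI with 5% FBS, dosed after 2 h and incubated 48 h at 37C. CellTiter-Glo luminescence normalized to DMSO and no-cell wells; concentration-response curves fitted and classed.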
MCF10A rerep – inducers of DNA re-replication in MCF 10A breast cells | 350,000 tested, 2.9% active | AID 624296 | MCF 10A DNA re-replication, Hoechst nuclear intensity, 48 h | Potency, µM (doses to about 46.1 µM), actives largely listed as activators; further: nearly all actives have a fitted effect of over 50% in size
Hits are given with their value; – = inactive; ? = inconclusive; · = not tested or not shown; ! = a repeat was not active; [ ] = remark or other dose. Most compounds without a hit are left out; they make up all but 7.9% or so of the library. The call rests on the fitted dose curve; in most records, active means well fitted curve in the direction sought with a large enough effect; inconclusive means small, poorly fitted or top-dose-only effect, or another doubt; inactive means no such curve, though single readings can be large; an effect the other way counts as inactive or inconclusive.

SMILES | KB-3-1 cytotox | SW480 rerep | KB-V1 MDR tox | HT1080 IDH1KD tx | HT1080NT lethal | MCF10A rerep
Cc1onc(-c2ccccc2)c1C(=O)NC(=S)NNC(=O)c1ccc(O)cc1O | 4.6µM | – | 3.3µM | – | ? | ?
CCOc1ccc(N/C=C/C(=O)c2ccccc2)c([N+](=O)[O-])c1 | 16µM | – | ? | ? | ? | –
CCOC(=O)Cc1csc(NC(=O)COc2ccc(C)cc2)n1 | – | – | ? | – | – | –
CCOC(=O)C1=C(CC)Nc2ccccc2N=C1NC(=O)c1oc2ccccc2c1C | – | – | ? | – | – | ?
COC(=O)c1sc(NC(=O)c2cc(-c3ccccc3)nc3ccccc23)c(C#N)c1C | 1.46µM | – | 1.64µM | ? | ? | ?
O=C1CCCC2=C1C(c1cccc(O)c1)c1c(ccc3ncccc13)N2 (stereo not given) | – | ? | – | – | – | 18µM
Cc1nc(-c2coc3cc(O)c(C)cc3c2=O)cs1 | ? | – | ? | 23µM | 18µM | –
CCOC(=O)N1CCN(c2nc3ccccc3n3cnnc23)CC1 | – | – | – | – | – | –
CN(c1ccccc1)S(=O)(=O)c1cccc(C(=O)Nc2nccs2)c1 | – | – | ? | – | – | –
O=C(NC1CCCc2ccccc21)C1CCN(c2c3c(nc4ncnn24)CCC3)CC1 (stereo not given) | – | – | 20.6µM | – | – | –
COc1cccc(OCc2cc(=O)n3c(-c4ccccc4)csc3n2)c1 | – | · | – | · | · | ·
Cc1cccc(OCCSc2nc3ccc(NC(=O)COc4ccccc4)cc3s2)c1 | – | · | – | · | · | ·
Cc1cc(N=Cc2c(O)ccc3cc(Br)ccc23)no1 | – | – | – | – | – | 13µM
COc1cc(Br)c(C2CC(=O)Nc3cc(OC)c(OC)c(OC)c32)cc1OC (stereo not given) | – | · | – | · | · | ·
COc1cc(C2C3=C(CCCC3=O)Nc3ccc4ncccc4c32)ccc1O (stereo not given) | ? | 23µM | – | 6.5µM | ? | 15µM
NC(=O)c1sc2nc(N3CCOCC3)c3c(c2c1N)CCCC3 | – | – | ? | – | – | ?
Cc1ccc2nc3c(cc(C(=O)NCC4CCCO4)c(=N)n3C(C)C)c(=O)n2c1 (stereo not given) | – | · | – | · | · | ·
CCCC1NC(=O)c2cc3ccccc3cc2-n2c1nc1cc(Cl)ccc1c2=O (stereo not given) | 18µM | · | 12µM | – | – | ·
Cc1cc(C)cc(NS(=O)(=O)CCCS(=O)(=O)Nc2cc(C)cc(C)c2)c1 | – | – | – | 21µM | ? | ?
NCCNC(=O)c1ccc(Cl)cn1 | · | – | · | · | · | –
O=C1NC(Cc2ccc(O)cc2)c2nc3cc(F)ccc3c(=O)n2-c2cc3ccccc3cc21 (stereo not given) | 15µM | · | ? | 18µM | 15µM | ·
CCN(CC)c1cc(C)c2cc(NC(=O)c3ccc(OC)c(OC)c3)ccc2n1 | 16µM | · | – | · | · | ·
CN[C@H]1CC[C@@H](c2ccc(Cl)c(Cl)c2)c2ccccc21 | ? | ? | 21µM! | · | 7.3µM | ?
COc1ccc(NC(=O)C2CCCN(S(=O)(=O)c3cccnc3)C2)cc1OC (stereo not given) | – | – | – | – | – | –
Cc1ccc(C)c(S(=O)(=O)N2CCN(C(=O)[C@H](Cc3ccccc3)NC(=O)c3ccco3)CC2)c1 | – | – | – | – | – | –
SMILES | KB-3-1 cytotox | SW480 rerep | KB-V1 MDR tox | HT1080 IDH1KD tx | HT1080NT lethal | MCF10A rerep
CCOc1ccc(/C=C/c2[nH]c(=O)[nH]c(=O)c2[N+](=O)[O-])cc1 | – | – | – | – | – | ?
CCCCCCCC[n+]1cccc2c3ccccc3ccc21 | ? | ? | – | 8.2µM | 12µM | ?
CCOC(=O)c1c(N)n(-c2ccc(N)cc2)c2nc3ccccc3nc12 | – | – | – | – | – | –
CC(=O)C(N=Nc1ccccc1)(Sc1nnc(-c2ccccc2)n1-c1ccccc1)C(=O)Nc1ccccc1 (stereo not given) | – | – | – | – | – | –
Cc1ccc(CN2C(=O)N/C(=C/c3ccc(-c4ccc(C(=O)O)cc4)o3)C2=O)cc1 | – | 4.6µM | – | – | – | 8.2µM
O=C(NCc1ccncc1)[C@@H]1CCCN1C(=O)[C@@H]1CCCN1C(=O)c1ccccc1 | – | · | – | ? | – | ·
CCN(CC)CCCNC(=O)CSc1nc2nc(C)c(Cc3ccccc3C)c(C)n2n1 | – | · | ? | · | · | ·
CCCc1nc2c(=O)n(C)c(=O)nc-2n(C)n1 | 4.6µM | 0.65µM | 7.3µM | 2.1µM | 3.7µM | 10µM
COc1ccc(S(=O)(=O)N2CCOC2CNC(=O)C(=O)NCCc2ccc(OC)c(OC)c2)cc1 (stereo not given) | ? | – | 18µM | – | – | –
CCSc1ccc(-c2nn(-c3ccccc3)cc2/C=C(/C#N)C(=O)NCCCOC)cc1 | – | ? | – | – | – | 15µM
CN1CCN(S(=O)(=O)c2ccc(-c3ccc(Cl)cc3)cc2)CC1 | – | – | 13µM | – | – | ?
O=C(NC(=S)Nc1ccc(NC(=O)c2cccs2)cc1)c1cc2ccccc2o1 | – | – | ? | 18µM | 21µM | ?
O=C(Nc1ccc(F)cc1)C(c1ccncc1)N1CCN(CC(=O)N2CCCC2)CC1 (stereo not given) | – | · | – | – | – | ·
Cc1cccn2c(=O)c3cc(C(=O)NCC4CCCO4)c(=N)n(Cc4cccnc4)c3nc12 (stereo not given) | – | 9.2µM | – | – | – | 13µM
CCc1cc2c(=O)c(-c3ccc4c(c3)OCCO4)coc2c(CN2CCCCC2C)c1O (stereo not given) | ? | ? | – | ? | – | ?
O=C(Nc1ccc(Cl)cc1)C1CCN(C(=O)NC2CCCCC2)CC1 | – | – | – | – | – | –
O=[N+]([O-])CC(c1ccc(F)cc1)c1c[nH]c2ccccc12 (stereo not given) | ? | ? | – | ? | ? | 13µM
COc1ccc(C(=O)CN2C(=O)N(c3ccc(C(C)=O)cc3)S(=O)(=O)c3ccccc32)cc1 | – | · | ? | · | · | ·
CC1=NN(c2ccc(Cl)cc2)C(=O)C1C(c1cccc(O)c1)c1c(C)[nH]n(-c2ccc(Cl)cc2)c1=O (stereo not given) | – | – | – | ? | 16µM | ?
CCN(CC)c1ccc(C2C(C(=O)OC(C)C)C(=O)CC(C)(O)C2C(=O)OC(C)C)cc1 (stereo not given) | – | – | 18.4µM | – | – | –
CCOC(=O)N1CCC(n2c(SCC(=O)NCc3ccco3)nc3ccsc3c2=O)CC1 | ? | – | 2.06µM | – | – | –
COC(=O)c1ccc(Cn2c(=O)cc(C(F)(F)F)c3c(C)nn(C)c32)cc1 | – | · | – | · | · | ·
O=C(CSc1ncc2c(n1)-c1ccccc1N(Cc1ccccc1)S2(=O)=O)Nc1ccccc1 | – | · | – | · | · | ·
CCOc1ccccc1NC(=O)C1=C(C)Nc2ncnn2C1c1cccs1 (stereo not given) | – | · | – | · | · | ·
